Assay outcomes from PubChem BioAssay.
Hits are enriched below; roughly 3.7% of the tested compounds scored in any of these assays.
tim23-1 inh – growth inhibitors of tim23-1 mutant yeast; S. cerevisiae tim23-1 growth, BacTiter-Glo luminescence, 24 h; AID 463212; hit rate 1.3% among 330,000; inhibition, % at 20 µM;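 active = growth inhibition of the mutant yeast at or above 50%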;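 also: temperature-sensitive mutant grown at 25 °C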
PfHsp90 set2 – reduces growth (ATP signal) of yeast expressing P. falciparum Hsp90 | S. cerevisiae expressing PfHsp90, BacTiter-Glo ATP, 48 h; yeast lacking PDR1 and PDR3 efflux regulators | inhibition, % at 9.4 µM | hit rate 0.32% among 310,000 | AID 504621;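 active = every replicate shows inhibition above about 80%, whatever the replicate mean, limit read from the data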
tim10-1 inh – inhibits growth of tim10-1 mutant yeast. hit rate 2.2% among 330,000. AID 463190. inhibition, % at 20 µM. S. cerevisiae tim10-1 ts strain growth, BacTiter-Glo, 24 h;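 active = inhibition of at least 40%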;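 also: mutant grown at 25 °C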
TIM10 inh – growth inhibitors of TIM10 yeast strain | S. cerevisiae TIM10 strain growth, BacTiter-Glo luminescence, 24 h | hit rate 1.4% among 330,000 | AID 463195 | inhibition, % at 10 µM;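 active = inhibition of 40% or more at the single tested concentration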;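 also: wild-type TIM10 isogenic control strain grown at permissive 25 °C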
V-ATPase pH – alters yeast V-ATPase proton transport; hit rate 0.37% among 350,000; S. cerevisiae, pHLuorin cytosolic pH fluorescence; response, % at 10 µM; in the data active = response mostly above about 7.3%, no sharp cut-off; inactive = mostly below about 5.4%; also: actives read high
tim10 confirm – TIM10 yeast growth inhibition, confirmed; shares compounds with TIM10 inh; S. cerevisiae tim10 strain growth, BacTiter-Glo luminescence, 24 h; inhibition, % at 10 µM; hit rate 63% among 4,600; AID 463215;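 active = inhibition of yeast growth at or above a set limit in either of two replicates at 10 µM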; also: this counterscreen used the strain with wild-type TIM10
Of the large screens only hits and unclear results are named; the others gave an inactive call (follow-up assays come after a bar, where shown).

Cc1nc(Nc2nc(CSc3nc4ccccc4[nH]3)cc(=O)[nH]2)nc2ccccc12	none
COc1ccc(CC(=O)Nc2ccncc2Cl)cc1	none
CCc1cccc(N=c2c([N+](=O)[O-])nn(-c3ccc(Cl)cc3)n2O)c1	TIM10 inh 46.5 | tim10 confirm inactive
O=C(Nc1cccc(C2OCCCO2)c1)c1cccs1	TIM10 inh 43.9 | tim10 confirm inactive
O=C(Nc1ccc2c(c1)OCO2)c1cccs1	TIM10 inh 47.3 | tim10 confirm 36.6
CCCCNC(=O)N(O)C1N(/N=C/c2ccccc2OC)C(=S)SC1(C)C (configuration not stated)	none
Cc1cccc(-n2nnnc2SCC(=O)Nc2cccc(S(N)(=O)=O)c2)c1	none
COc1cccc(NC(=O)Nc2cccn(Cc3ccccc3)c2=O)c1	TIM10 inh 44 | tim10 confirm 28
C/C(=N\OC(=O)NC(C)C)c1sc(-c2ccccc2)nc1C	none
Cc1ccsc1/C=N\NC(=O)c1ccc2c(c1)OCO2	TIM10 inh 42.6 (no result: PfHsp90 set2) | tim10 confirm inactive
CCN1CCN(CCCNC(=O)c2ccc(/C=C3/Sc4ccccc4N(Cc4ccccc4F)C3=O)cc2)CC1	none
NC(=O)c1cc([N+](=O)[O-])ccc1NCc1ccc(F)cc1	none
COc1ccccc1NCC(=O)n1nc(C)cc1C	none
NNC(=O)c1ccc2nc(-c3ccc(Br)cc3)cn2c1	TIM10 inh 40.2 | tim10 confirm inactive
COc1cc2nc(N(CCCN(C)C)C(=O)c3ccc(S(=O)(=O)N4CCc5ccccc5C4)cc3)sc2cc1OC	none (no result: PfHsp90 set2)
CCOC(=O)c1c(C)[nH]c(C(=O)N/N=C/c2ccc(Br)cc2)c1C	TIM10 inh 50 | tim10 confirm 46
CCOc1ccccc1NC(=O)C(OC(=O)c1ccc(CC)cc1)c1ccccc1 (configuration not stated)	none
Cc1ccc(-c2n[nH]c(=S)n2/N=C/c2cccs2)cc1	TIM10 inh 52.0 | tim10 confirm inactive
Cc1nn(C)c(C(=O)NNC(=O)Nc2cccc(C(F)(F)F)c2)c1Cl	none
CCn1nnc(NC(=O)Cc2ccc(Cl)cc2)n1	none
O=C(COc1ccc(Cl)cc1)N1CCN(c2ccc([N+](=O)[O-])c(N3CCCCC3)c2)CC1	TIM10 inh 42 | tim10 confirm inactive
COc1cc(OC)cc(C(=O)NC(=S)NCCc2ccccc2)c1	TIM10 inh 44.0 | tim10 confirm inactive
Cc1cc(C)c2c(N)c3ccccc3nc2n1	TIM10 inh 45 | tim10 confirm inactive
Cc1cccc(-n2c(C)c(-c3ccccc3)[nH]c2=S)c1	TIM10 inh 42.7 | tim10 confirm 38.4
COc1cc(C(=O)O/N=C(\N)c2cccc([N+](=O)[O-])c2)cc(OC)c1OC	none
Nc1nonc1-n1nnc(C(=O)N/N=C/c2ccccc2F)c1CN1CCOCC1	none
CSc1nc(-c2ccccc2)nn1C(=O)c1ccc(C)cc1	TIM10 inh 42 | tim10 confirm 42
COc1cccc(NC(=O)Nc2ccc(Cc3ccncc3)cc2)c1	TIM10 inh 44 | tim10 confirm inactive
Cn1c2ccccc2c(=O)c2cc(C#Cc3ccsc3)ccc21	none
CCOc1cccc2sc(N(CCCN(C)C)C(=O)c3ccc(S(=O)(=O)N4CCCCCC4)cc3)nc12	none
COc1cc(NC(=O)c2cccs2)cc(OC)c1	TIM10 inh 69.8 | tim10 confirm 55.8
S=C(Nc1ccc(Oc2ccccc2)cc1)NC1CCCCC1	TIM10 inh 40 | tim10 confirm 41
O=C1c2ccccc2-c2nnc(-c3ccc(O)cc3)cc21	TIM10 inh 50 | tim10 confirm 31
O=C(NN=Cc1ccccc1C(=O)O)c1ccc(NS(=O)(=O)c2cccs2)cc1	none
Cc1noc(C)c1COc1ccc(C(=O)OCc2nnc(-c3ccc(Cl)cc3)o2)cc1	TIM10 inh 42.7 | tim10 confirm 37.2
CCOc1ccc(N(CC(=O)Nc2ccccc2C(=O)N2CCCC2)S(C)(=O)=O)cc1	none
CCn1ccnc1CN(C)C(=O)C1CCC(=O)N(Cc2cccc(C(F)(F)F)c2)C1 (configuration not stated)	none
C/C(=N\NC(=S)NC1CCCCC1)c1ccc(O)cc1	TIM10 inh 48.9 (no result: PfHsp90 set2) | tim10 confirm 41.9
C/C=C(\C)C(=O)OC1c2c(ccc3ccc(=O)oc23)OC(C)(C)C1OC(C)=O (configuration not stated)	TIM10 inh 48 | tim10 confirm 29
O=C(CCN1C(=O)[C@@H]2Cc3ccccc3CN2C1=O)N[C@@H](Cc1ccccc1)C(=O)O	none
Cc1ccc(NC(=O)c2ccc3c(c2)OCO3)cc1Cl	TIM10 inh 41.8 | tim10 confirm 34.2
CCOC(=O)[C@@H]1[C@H]2COc3ccc(Br)cc3[C@@H]2N2C(=O)N(c3ccc(F)cc3)C(=O)[C@]12C	none
O=C(CCS(=O)(=O)c1ccccc1)N(CCCN1CCOCC1)c1nc2ccc(F)cc2s1	TIM10 inh 56 | tim10 confirm 65
O=C(Nc1ccc2oc(-c3ccccc3)nc2c1)c1ccccc1F	TIM10 inh 65 | tim10 confirm 54
CCn1c(Cl)c(C=O)s/c1=N\S(=O)(=O)c1ccccc1	TIM10 inh 42.7 | tim10 confirm inactive
CCN1C(=O)CS/C1=N\S(=O)(=O)c1ccc(Cl)cc1	none (no result: PfHsp90 set2)
O=C(Nc1ccc(S(=O)(=O)N2CCc3ccccc32)cc1)c1ccc2c(c1)OCO2	TIM10 inh 43.9 | tim10 confirm 46.6
Cc1cccc(/C=C/C(=O)c2ccc(N3CCOCC3)cc2)c1	none (no result: PfHsp90 set2, V-ATPase pH)
CCN(CC)C(=O)CSc1ncccc1-c1nc2ccccc2[nH]1	none
CCOC(=O)C1=C(C)NC(=S)N(C(C)=O)C1c1ccc(Cl)cc1 (configuration not stated)	TIM10 inh 42.3 | tim10 confirm 42.0
Cc1ccccc1-c1cc2c(nn1)-c1ccccc1C2=O	TIM10 inh 44 | tim10 confirm 30
O=C1Nc2ccc(Br)cc2C12NNc1ccccc1O2 (configuration not stated)	PfHsp90 set2 105.9, TIM10 inh 45.5 | tim10 confirm 69.2
O=C(COc1cccc2ccccc12)Nc1nc2ccccc2[nH]1	TIM10 inh 41.2 | tim10 confirm inactive
S=c1[nH]nc(-c2ccccc2)n1/N=C/c1cccc(Br)c1	none
Cc1cccc(C)c1NC(=O)CSC(=O)c1sc2ccccc2c1Cl	none
CCOC(=O)c1sc(=NC(=O)c2ccc(C)cc2)n(C)c1C	TIM10 inh 42 (no result: PfHsp90 set2) | tim10 confirm inactive
CCOC(=O)c1ccc(NC(=S)N2CCC(O)CC2)cc1	none
O=C(Nc1ccc2oc(-c3ccncc3)nc2c1)c1cccs1	TIM10 inh 53 | tim10 confirm 51
Nc1nc(Nc2cccc(F)c2)nc2ccccc12	none | tim10 confirm inactive
